# About 83,000 compounds went through this panel and 20% of them were active in at least one assay; those are over-represented in the sample as a whole.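 Single-concentration screen, 48 h exposure, 96-well plates. Endpoint: percent growth. Below 10 = active.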 Unmarked numbers belong to inactive results. Active and inactive are the calls of the source.
# Experiments:
# Assay in all cases: NCI-60 one-dose screen, 48 h (100 = growth as untreated, 0 = no growth, -100 = all killed)
# Details in all cases: 10 µM unless noted
# SK-MEL-2 melanoma = tested on: SK-MEL-2 melanoma
# EKVX NSCLC = tested on: EKVX NSCLC
# SN12C renal = tested on: SN12C renal
# UO-31 renal = tested on: UO-31 renal
# TK-10 renal = tested on: TK-10 renal
# ACHN renal = tested on: ACHN renal
# CAKI-1 renal = tested on: CAKI-1 renal
# A498 renal = tested on: A498 renal
# CCRF-CEM leukemia = tested on: CCRF-CEM leukemia
# MOLT-4 leukemia = tested on: MOLT-4 leukemia
# SR leukemia = tested on: SR leukemia
# RPMI-8226 leukemia = tested on: RPMI-8226 leukemia
# OVCAR-8 ovarian = tested on: OVCAR-8 ovarian
# OVCAR-5 ovarian = tested on: OVCAR-5 ovarian
# OVCAR-4 ovarian = tested on: OVCAR-4 ovarian
# SK-OV-3 ovarian = tested on: SK-OV-3 ovarian
# IGROV1 ovarian = tested on: IGROV1 ovarian
# HS 578T breast = tested on: HS 578T breast
# NCI/ADR-RES ovarian = tested on: NCI/ADR-RES ovarian
Compound,growth (SK-MEL-2 melanoma),growth (EKVX NSCLC),growth (SN12C renal),growth (UO-31 renal),growth (TK-10 renal),growth (ACHN renal),growth (CAKI-1 renal),growth (A498 renal),growth (CCRF-CEM leukemia),growth (MOLT-4 leukemia),growth (SR leukemia),growth (RPMI-8226 leukemia),growth (OVCAR-8 ovarian),growth (OVCAR-5 ovarian),growth (OVCAR-4 ovarian),growth (SK-OV-3 ovarian),growth (IGROV1 ovarian),growth (HS 578T breast),growth (NCI/ADR-RES ovarian)
COc1ccc(/C=N/N=C(/c2ccccc2)c2ccc3nc(-c4ccc(Cl)cc4)[nH]c3c2)cc1,89.1%,91.9%,85.4%,78.7%,81.9%,87.5%,72.4%,59.8%,68.1%,53.2%,71.2%,48.6%,80.4%,81.5%,75%,93.2%,97.5%,97.4%,85%
O=C1[C@@H]2Cc3c([nH]c4ccccc34)[C@H](c3ccc(Br)cc3)N2C(=O)CN1C1CCN(Cc2c(Cl)cccc2Cl)CC1,99.8%,88.4%,92.5%,67.7%,132%,91.2%,67.6%,103%,88.8%,65.9%,91.7%,79.9%,94.6%,99.4%,86.2%,86.7%,84.7%,90.1%,90.9%
CC[C@]12C=CCN3CC[C@]4(C(=C(C(=O)OC)C1)Nc1cc5c(cc14)[C@@H]1[C@H](O5)[C@@H](O)[C@@]4(CC)CC(C(=O)OC)=C5Nc6cc(O)ccc6[C@@]56CCN1C46)C32 (stereo partly specified),16.1%,16.3%,13.8%,4.9% (active),-9.16% (active),-14.3% (active),-7.67% (active),-71.8% (active),6.81% (active),8.51% (active),5.68% (active),-10.2% (active),19.4%,20.7%,15.4%,24.1%,-2.81% (active),-7% (active),2.99% (active)
O=C(O)c1ccc(-n2c(=O)n(-c3cccc(C(F)(F)F)c3)c(=O)c3cc(-c4ccc(F)cc4F)ccc32)cc1,-32% (active),5.67% (active),-5.12% (active),8.03% (active),4.33% (active),1.36% (active),-6.76% (active),-20.5% (active),19.5%,4.7% (active),8.91% (active),-7.92% (active),13.9%,24.8%,31.2%,2.5% (active),17.8%,-4.81% (active),3.12% (active)
O=S1SC(c2ccccc2)=NN1c1cc(F)cc(F)c1 (stereo unspecified),68.1%,38%,33.1%,22.7%,85.8%,51.5%,52.4%,12.7%,18.8%,17.5%,19.3%,11.5%,35.5%,93.8%,49.3%,24.8%,53.8%,61.9%,53.4%
CCNC(=O)Oc1ccc(/C(=C(/C)c2ccc(Cl)cc2)c2ccc(OCCN3CCCCCC3)cc2)cc1,64.2%,56.1%,36.7%,-9.5% (active),84.5%,42.1%,10.3%,64.7%,12.7%,13%,-5.81% (active),-14.9% (active),51.5%,53.5%,43.4%,63.2%,49.5%,-3.08% (active),38.1%
Cc1csc(/N=C(N)/N=C(\N)c2cccs2)n1,106%,94.2%,110%,81.5%,174%,107%,85.1%,120%,110%,106%,99%,101%,101%,115%,105%,92.3%,101%,107%,108%
Cc1cc2nc3c4cc(C#N)ccc4n(CCN(C)C)c3nc2cc1C,-86.7% (active),-7.83% (active),2.81% (active),-27.9% (active),-2.16% (active),-13.7% (active),-27.3% (active),-44% (active),3.32% (active),3.23% (active),0.51% (active),-17.7% (active),-33.2% (active),6.4% (active),0.732% (active),-4.4% (active),-1.99% (active),-15% (active),5.29% (active)
CN1CCC[C@]2(C)[C@H]3CC[C@@H]4[C@@H]5[C@H]6OC[C@@]5(CCC6(C)C)CC[C@@]4(C)[C@]3(C)CC[C@H]2C1(C)C,108%,99.6%,88.9%,91.5%,108%,86.9%,10.4%,90.1%,66.4%,37.7%,5.47% (active),30.2%,22.3%,103%,86.9%,118%,77.8%,99%,95.5%
COc1cc(/C=C2/C(=O)Nc3ccc(Cl)cc32)ccc1OCc1ccc(Cl)cc1,107%,88.5%,88.9%,74.3%,129%,52.7%,83.3%,93.4%,69.5%,76.7%,41.9%,100%,91.2%,96.7%,20.3%,110%,77.3%,94.1%,88.3%
NS(=O)(=O)c1ccc(Nc2nc(N/N=C/C=C/c3ccccc3)nc(Nc3ccccc3)n2)cc1,45%,71.3%,48.1%,39.6%,86.8%,38.5%,46.1%,40.2%,24.8%,12.3%,14.9%,28.5%,50%,99.2%,49.6%,78.3%,36.8%,39.7%,91.1%
O=C(/C=C/c1cc(Cl)ccc1Cl)Nc1ncc(Cc2ccc(Cl)cc2)s1,24.4%,30.2%,9.91% (active),19.3%,34.1%,3.59% (active),2.37% (active),-32.8% (active),11.1%,15.2%,14%,16.2%,1.15% (active),23.9%,30.4%,35.6%,5.94% (active),6.99% (active),-5.33% (active)
O=S(=O)(Oc1ccc(-c2cn3ccoc3n2)cc1)C1CCCCC1,99.4%,100%,103%,97.4%,105%,105%,92.3%,90%,87.2%,93.5%,85.6%,93.3%,100%,102%,107%,102%,108%,102%,97.8%
N#Cc1cccc(-c2cc(-c3ccc4c(c3)OCCO4)[nH]n2)c1,47.3%,63.3%,49.2%,42.8%,76.8%,44.2%,35.8%,28.4%,14.2%,23%,12.4%,18.3%,35.3%,71.8%,79.2%,54.3%,36.5%,40.1%,20%
